# According to PubChem BioAssay (NCATS):
# Results filed as inconclusive are left out. A call without a number means that no potency is given here. Activity calls are given as the source filed them. The call rests on the fitted dose curve; in most records, active means well fitted curve in the direction sought with a large enough effect; inconclusive means small, poorly fitted or top-dose-only effect, or another doubt; inactive means no such curve, though single readings can be large; an effect the other way counts as inactive or inconclusive.
# Columns and labels:
# [1] = qHTS of pediatric cancer cell lines to identify multiple opportunities for drug repurposing: Primary screen for BT-12 cells (AID 1347101); further: nearly all actives have a fitted effect of over 25% in size
# Procedure, shortened: (§1)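 Cells (500-1,000/well) rested 5 h, then received compounds for 48 h; metabolically active cells were measured by CellTiter-Glo luminescence. Final concentrations spanned up to 46 µM (MIPE, 11-point) or 0.59 nM-46 µM (NPC, 8-point) in primary screens, 11-point in follow-ups.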
# [2] = qHTS of pediatric cancer cell lines to identify multiple opportunities for drug repurposing: Primary screen for Rh18 cells (AID 1347102); further: nearly all actives have a fitted effect of over 65% in size; further: potency means the concentration at half of the fitted maximal effect
# Procedure, shortened: (§2)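 Viability after 48 h compound treatment at 37C, 500-1,000 cells/well, read as ATP luminescence with CellTiter-Glo. Primary screens used 11-point (MIPE, 0.78 nM-46 µM) or 8-point (NPC, 0.59 nM-46 µM) final concentrations; follow-up screens used 11-point dilutions.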
# [3] = qHTS of pediatric cancer cell lines to identify multiple opportunities for drug repurposing: Primary screen for RD cells (AID 1347104); further: nearly all actives have a fitted effect of over 55% in size
# Procedure, shortened: (§3)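 500-1,000 cells/well; 5 h pre-incubation 37 °C/5% CO2; compound pinned; 48 h; CellTiter-Glo, 15 min RT; luminescence. MIPE 11-pt from 0.78 nM, NPC 8-pt from 0.59 nM final. Bortezomib 2.3 µM final as positive control.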
# [4] = qHTS of pediatric cancer cell lines to identify multiple opportunities for drug repurposing: Primary screen for MG 63 (6-TG R) cells (AID 1347105); further: nearly all actives have a fitted effect of over 50% in size
# Procedure, shortened: as §3
# [5] = qHTS of pediatric cancer cell lines to identify multiple opportunities for drug repurposing: Primary screen for control Hh wild type fibroblast cells (AID 1347106);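 further: series mostly up to about 46 µM; a drop in luminescence marks cytotoxicity and a rise apparent proliferation; nearly all actives have a fitted effect of over 55% in size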
# Procedure, shortened: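 Cells (500-1,000/well) in growth media were settled 5 h at 37 degrees C, then given compounds for 48 h. Viability was read as CellTiter-Glo luminescence. Primary runs used MIPE at 11 points (0.78 nM-46 µM) and NPC at 8 points (0.59 nM-46 µM); follow-ups used 11 points.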
# [6] = qHTS of pediatric cancer cell lines to identify multiple opportunities for drug repurposing: Primary screen for Rh30 cells (AID 1347107); further: series mostly up to about 46 µM; nearly all actives have a fitted effect of over 75% in size
# Procedure, shortened: as §2
# [7] = qHTS of pediatric cancer cell lines to identify multiple opportunities for drug repurposing: Primary screen for Rh41 cells (AID 1347108);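 further: series mostly up to about 46 µM; luminescence drop marks cytotoxic hits; nearly all actives have a fitted effect of over 70% in size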
# Procedure, shortened: as §3
# [8] = qHTS of pediatric cancer cell lines to identify multiple opportunities for drug repurposing: Primary screen for OHS-50 cells (AID 1347103); further: potency means the concentration at half of the fitted maximal effect; nearly all actives have a fitted effect of over 40% in size
# Procedure, shortened: as §1
SMILES,Potency [1],Potency [2],Potency [3],Potency [4],Potency [5],outcome [6],Potency [7],Potency [8]
O=c1c(-c2ccc(O)cc2)coc2cc(O)cc(O)c12,inactive,inactive,inactive,inactive,inactive,inactive,inactive,
Cn1cnc2c1c(=O)[nH]c(=O)n2C,,,,,inactive,inactive,,
Nc1nc2c(ncn2COC(CO)CO)c(=O)[nH]1,,inactive,inactive,,inactive,inactive,,
COc1cc2nc(N3CCN(C(=O)C4COc5ccccc5O4)CC3)nc(N)c2cc1OC (stereo not drawn),,26.4 µM (active),,inactive,inactive,inactive,,24.6 µM (active)
